Source: PubChem
beta cell repl = inducers of beta-cell replication in MIN6 cells. MIN6 cells proliferation, ATPlite luminescence, 48 h; cells starved in 0.2% serum; 100% = growth in 10% serum. proliferation, % at 10 µM. hit rate 0.29% among 330,000. AID 2380;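 active = compounds whose signal lies at least 3.5 SD above the mean of all wells on their plate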
CHT PAM = allosterically activates the human high affinity choline transporter. CHT-expressing cells, membrane potential dye, choline EC20; active compounds read high; LV-AA mutant CHT in HEK293 cells. B-score at 10 µM. hit rate 0.49% among 310,000;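 active = initial fluorescence not abnormally high and integrated response B-score, plate-corrected, over 3 SD above library mean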
Target sequence (Q9GZV3 whole entry, looked up): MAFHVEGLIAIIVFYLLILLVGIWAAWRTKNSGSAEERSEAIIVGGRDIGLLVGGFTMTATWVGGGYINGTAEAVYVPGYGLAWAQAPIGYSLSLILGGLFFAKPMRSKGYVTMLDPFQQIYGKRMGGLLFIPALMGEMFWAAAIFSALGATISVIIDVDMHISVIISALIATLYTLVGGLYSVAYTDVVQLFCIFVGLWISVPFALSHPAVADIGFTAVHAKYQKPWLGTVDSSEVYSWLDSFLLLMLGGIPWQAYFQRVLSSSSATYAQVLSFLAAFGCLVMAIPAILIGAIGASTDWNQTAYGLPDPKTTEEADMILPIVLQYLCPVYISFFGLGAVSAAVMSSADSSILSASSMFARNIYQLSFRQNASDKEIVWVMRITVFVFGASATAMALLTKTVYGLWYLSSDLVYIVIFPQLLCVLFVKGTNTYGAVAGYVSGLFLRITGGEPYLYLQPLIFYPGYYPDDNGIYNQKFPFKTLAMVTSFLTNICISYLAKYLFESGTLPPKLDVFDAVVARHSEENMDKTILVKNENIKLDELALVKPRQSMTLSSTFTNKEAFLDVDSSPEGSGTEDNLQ
CHT inh = inhibits the human high affinity choline transporter; Q9GZV3; hit rate 0.86% among 310,000; AID 488975; B-score at 10 µM; CHT-expressing cells, membrane potential dye, choline response; active compounds read low;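 active = B-score over 3 SD under the library average, and starting fluorescence ratio not unusually high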;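 note: choline stimulus applied at its EC90 after an EC20 pre-addition; B-score computed on integrated fluorescence ratio after choline addition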
TAG inh = inhibitors of triacylglycerol accumulation; H9c2 cells, Nile Red lipid (TAG) fluorescence; cells loaded with 200 µM oleic acid; hit rate 0.66% among 230,000; inhibition, % at 12.5 µM;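 active = pattern-corrected inhibition of lipid staining of at least 50% with the nuclear-stain viability signal not falling by more than 50%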
H9c2 TAG conf = confirmation of triacylglycerol accumulation inhibitors; shares compounds with TAG inh; AID 651629; hit rate 71% among 990; H9c2 lipid accumulation, Nile Red fluorescence; cells loaded with 200 µM oleic acid; inhibition, % at 12.5 µM;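 active = mean inhibition across replicates of 40% or more; inactive = mean inhibition below 40%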
Hits are given with their value; n = inactive; x = not tested or not shown. Hits are enriched below; roughly 1.7% of the tested compounds scored in any of these assays.

SMILES | beta cell repl | CHT PAM | CHT inh | TAG inh | H9c2 TAG conf
CCOC(=O)C1CCN(C(=O)C2(NC(=O)Nc3ccccc3Cl)CCCCC2)CC1 | n | n | n | 70 | n
COc1ccc(C(C(=O)NC(C)(C)C)N(Cc2cccs2)C(=O)CCC(=O)Nc2cc(C)on2)cc1 (centres undefined) | n | n | n | 70 | 49
CCCCC(CC)CNC(=O)CC1Nc2c3ccccc3nc(=S)n2C1=O (centres undefined) | n | n | n | n | x
COc1ccc(CC(N)c2csc(NC(=O)Nc3ccccc3-c3ccccc3)n2)cc1 (centres undefined) | x | x | x | 73 | 87
COc1cc(CNc2ccc(N3CCCC3)cc2)ccc1OCc1ccccc1 | x | n | n | x | x
COc1ccc(C(=O)Nc2ccc(Cl)cc2C(=O)NCc2ccco2)cc1OC | n | n | n | 52.0 | n
CC1(C)Cc2c(C#N)c(SCC(=O)c3ccccc3)nc(N3CCOCC3)c2CS1 | n | n | n | 51 | 59
C=CCn1c(SCc2ccc(Cl)cc2)nc2c1c(=O)[nH]c(=O)n2C | n | n | n | x | x
COc1ccc(-c2oc(=O)c3cc(OC)c(OC)cc3c2/C=C/c2ccc([N+](=O)[O-])cc2)cc1 | n | x | x | 54.0 | n
Cc1[nH]c2ccccc2c1/C=N/Nc1nc(Nc2ccc(F)cc2)nc(N2CCOCC2)n1 | n | n | n | 75.7 | 85.8
O=C(CN(Cc1ccccc1Cl)C(=O)c1csnn1)NCc1ccc2c(c1)OCO2 | n | n | n | x | x
Cc1ccc(S(=O)(=O)NC(=O)c2cc(C)n(-c3ccc(N(C)C)cc3)c2C)cc1 | n | n | n | n | x
Cc1ccccc1Nc1c(-c2cccnc2)nc2ccc(Br)cn12 | n | n | n | n | x
CCOc1ccc(C(=O)OCC(=O)Nc2cccnc2Cl)cc1OCC | n | x | x | n | x
COc1ccc(OCCCCn2c(CO)nc3ccccc32)cc1 | n | n | n | n | x
Cc1sc(NC(=O)CSc2nnc(N)s2)c(C#N)c1C | n | n | n | x | x
Cc1nc2c(ccc3nc(NC(=O)Cc4cccc5ccccc45)sc32)s1 | n | n | n | 51 | 58
NS(=O)(=O)c1ccc(CNC(=O)c2csc3c2CCCC3)cc1 | n | n | n | n | x
COC(=O)Cn1c2c(c3cc(C)ccc31)CCCC2 | n | n | n | n | x
CC(Oc1ccc(Br)cc1)C(=O)Nc1nnc(C2CC2)s1 (centres undefined) | n | n | n | n | x
COc1cc2c(cc1NC(=O)Nc1cccc(C)c1)oc1ccccc12 | n | n | n | 50.5 | n
Cc1nn2c(NCc3ccccn3)c3c(nc2c1-c1ccccc1)CCC3 | n | n | n | 61.2 | 40.1
COc1cc2ccccc2cc1C(=O)N/N=C/c1cccs1 | x | x | x | 55 | 64
COC(=O)CC1C(=O)NCCN1C(=O)c1ccc(S(=O)(=O)N2CCOCC2)cc1 (centres undefined) | n | n | n | 61 | n
COc1cccc(-c2nnc(SCC(=O)Nc3cc(C)ccc3OC)n2N)c1 | n | n | n | 53.2 | n
SMILES | beta cell repl | CHT PAM | CHT inh | TAG inh | H9c2 TAG conf
O=C(NC(=S)N(Cc1ccccc1)Cc1ccccc1)C1CCCCC1 | n | n | n | 54 | n
N#CC1=C(SCC(=O)c2ccc(Br)cc2)NC2=C(C(=O)CCC2)C1c1ccco1 (centres undefined) | n | n | n | 57 | n
Cc1ccc(-n2c(SCC(=O)N3CCCc4ccccc43)nnc2-c2cccnc2)c(C)c1 | n | n | n | x | x
CCC(C)(C)NC(=O)C(c1ccc(OC)cc1)N(Cc1cccs1)C(=O)CCC(=O)Nc1cc(C)on1 (centres undefined) | n | n | n | 72 | 68
Cc1ccc(Nc2nc(N/N=C/c3c[nH]c4ccccc34)nc(N3CCOCC3)n2)cc1 | n | n | n | x | x
Cc1ccnc(N2C(=O)CSC2c2ccc(Cl)cc2)c1 (centres undefined) | n | n | n | x | x
Cc1cc(C)nc(NC(=NCCc2c[nH]c3ccccc23)NC(=O)Nc2ccc(Cl)c(Cl)c2)n1 | n | n | n | 67 | 70
CC1CCN(S(=O)(=O)c2cc(C(=O)N3CCN(c4ccccc4)CC3)ccc2Br)CC1 | x | x | x | n | x
COc1cc2c(cc1[N+](=O)[O-])-c1ccc([N+](=O)[O-])cc1C2=NNC(N)=S | x | x | x | 52.4 | 41.9
CCC(C)n1c(=N)c(C#N)cc2c(=O)n3cc(C)ccc3nc21 (centres undefined) | n | n | n | n | x
